TTR transcr act: activators of transthyretin transcription. activation, % at 16.7 µM. SH-SY5Y TTR promoter Gaussia luciferase, luminescence; 100% = recombinant luciferase protein wells. 1.3% of 92,000 active;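 active = activation above the mean of all tested compounds plus 3 SD, cut at about 9.5% in these data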;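 also: cells exposed to compounds for one day before reading; 0% = median of all test compound wells on the plate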
HuH7 TTR inh: decreases TTR transcription in HuH7 cells in activator counter-screen; shares compounds with TTR transcr act; 4% of 1,100 active; HuH7 TTR promoter-Gaussia luciferase reporter, luminescence; inhibition, % at 16.7 µM; AID 1117279;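 active = average inhibition above the solvent-only control wells' mean plus 3 SD, cut at about 15% in these data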;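 also: 0% = cells with DMSO only and 100% = cells with inhibitor control FD; inhibitors lower well luminescence so higher value means more inhibition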
TTR up confirm: human TTR transcription activation, confirmation; shares compounds with TTR transcr act; SHSY5Y TTR promoter Gaussia luciferase, luminescence; 100% = purified Lucia enzyme wells, no cells; activation, % at 16.7 µM; 1,100 tested, under 10 active;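 active = mean activation above a set limit taken from the earlier primary screen, cut at about 11% in these data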;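 also: 0% = DMSO-treated cells and 100% = recombinant Lucia luciferase without cells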
An asterisk follows results filed as active. The entries come from a sample that favours hits as a whole.

SMILES	TTR transcr act	others
COc1ccc(/C=C/C(=O)N/C(=C\c2ccco2)C(=O)NCCc2nc3ccccc3[nH]2)cc1	12*	HuH7 TTR inh=4;TTR up confirm=-1
O=C(Cn1ccc(C(F)(F)F)n1)N/N=C/c1cccs1	-1
CCOc1ccc(NC(=O)Cn2nnc(C(=O)NCc3cccs3)c2N)cc1	21*	HuH7 TTR inh=-7;TTR up confirm=-1
CCn1c(N2CCN(S(=O)(=O)c3ccc(OC)cc3)CC2)nc2ccccc21	14*	HuH7 TTR inh=-12;TTR up confirm=-1
COc1ccc(CC(=O)Nc2cccc(-c3csc(C)n3)c2)cc1	-1
CN(C)CCCNC(=O)c1cc(C(=O)C2CCCCC2)c[nH]1	0
COC(=O)[C@]12CCCCC=C1N(Cc1ccc(OC)cc1)C(=O)[C@@H]2CC(=O)N1CCC(c2ccccc2)CC1	1
Cc1ccc(S(=O)(=O)N2[C@@H](c3ccccc3F)C(C(=O)O)=CC[C@H]2c2cccs2)cc1	13*	HuH7 TTR inh=-1;TTR up confirm=2
CN(C)c1nc(N(C)C)nc(N(C#N)Cc2ccc(Cl)cc2)n1	0
CCc1ccc(-c2nc(CS(=O)CC(=O)NCc3ccc4c(c3)OCO4)c(C)o2)cc1 (stereo not given)	6
CC(c1ccccc1C(O)(c1ccccc1)c1ccccc1)N(C)C (stereo not given)	2
COC(=O)c1cccc(Cn2ccc3ccc(-c4ccc5ccn(Cc6cccc(C(=O)OC)c6)c5c4)cc32)c1	1
CCOC(=O)C1=C(c2cccc(Oc3ccccc3)c2)NC(=S)NC1C (stereo not given)	-1
COc1cc(CNCC(O)c2ccccc2)ccc1OCc1ccc(Cl)nc1 (stereo not given)	11*	HuH7 TTR inh=-9;TTR up confirm=3
CC1O[C@@H](O[C@H](C)CC[C@@H](C)O[C@H]2OC(C)[C@@H](O)C[C@H]2O)C(O)C[C@H]1O (stereo not given in full)	14*	HuH7 TTR inh=-15;TTR up confirm=2
CCC/C=C/c1ccc(CN2C(C)C(=O)N(Cc3cn(CCC4OCCCO4)nn3)CCS2(=O)=O)cc1 (stereo not given)	-1
Cc1nc(SCc2ccccc2)c([N+](=O)[O-])[nH]1	-2
O=C(NCc1ccc(Cl)cc1)c1csc(-c2cccnc2)n1	1
COc1ccc(Cn2ccc3ccc(-c4ccc5ccn(C(=O)c6ccccc6OC)c5c4)cc32)cc1	-1
CC1CCc2[nH]c3ccc(C(=O)NCC4CCCO4)cc3c2C1 (stereo not given)	5
CCOC(=O)c1cc2cc(OC)ccc2n1C1CCN(CCc2ccccc2)CC1	1
O=C(C(c1ccccc1)c1ccccc1)N1CCN(CCN2C(=O)c3cccc4cccc(c34)C2=O)CC1	0
Cc1ccccc1CN1CCCCC(NC(=O)Nc2cccc([N+](=O)[O-])c2)C1=O (stereo not given)	-4
O=S1(=O)CC(N2CCC(c3ccccc3)CC2)CN1Cc1ccccc1 (stereo not given)	2
CCCOc1ccc(C(C)=O)cc1Cc1c(O)nc(SC)[nH]c1=O	-2
SMILES	TTR transcr act	others
COC(=O)CCN1CCN(S(=O)(=O)c2cccc(Br)c2)CC1	2
O=C(Nc1ccc2c(c1)OCCO2)C1c2ccccc2OCC(=O)N1CC(F)(F)F (stereo not given)	-1
O=C(O)CCn1cc(-c2ccc(Cl)cc2)nc1-c1ccc(Cl)nc1	9.7*	HuH7 TTR inh=-8;TTR up confirm=1
Clc1ccc2c(c1)c1ccccc1n2CN1CCOCC1	22*	HuH7 TTR inh=-8;TTR up confirm=0
COC(=O)c1cnn(-c2ccccc2)c1/C=N/NC(=S)Nc1ccccc1	11*	HuH7 TTR inh=-5;TTR up confirm=-1
O=C(OCCN1CCN(C2=NS(=O)(=O)c3ccccc32)CC1)c1ccccc1F	0
CC1(c2nnnn2Cc2ccccc2)CCCC(=O)N1Cc1cccs1 (stereo not given)	0
COC(=O)Cn1c(=O)c(C)nc2ccccc21	0
Cc1ccccc1NCC(=O)N/N=C/c1ccc[nH]1	16*	HuH7 TTR inh=-6;TTR up confirm=0
COc1ccc(CNC(=O)CN(Cc2ccco2)C(=O)CNS(=O)(=O)c2ccccc2)cc1	1
CCCCc1ccc2nc(NC(=O)c3cccs3)sc2c1	1
CC(C)NC(=O)CN1CCN(C(c2cc3ccccc3o2)c2nnnn2C(C)(C)C)CC1 (stereo not given)	-2
COc1cccc(NC(=O)N(C2CCCCC2)C(C)c2cccs2)c1 (stereo not given)	13*	HuH7 TTR inh=-11;TTR up confirm=-1
O=C(O)c1cccc(Br)c1	-1
Cc1ccc(OCc2nnc(SCC(=O)Nc3ncc(C)s3)o2)cc1	2
O=S1(=O)c2ccc(N3CC[C@H](O)C3)cc2O[C@@H]2CCN1C2	1
C[C@@H]1CCN(C2CC2)S(=O)(=O)c2ccc(N3CCC[C@@H]3C)cc2O1	1
CC1CC1C(=O)OCC(=O)Nc1ccc(N=Nc2ccccc2)cc1 (stereo not given)	-2
O=C(Nc1ccc(F)cc1)Nc1c(-c2ccc(C(F)(F)F)cc2)nc2ncccn12	-3
CCCc1ccc(OCc2ccccc2)c2c(=O)cc(C(=O)OCC)oc12	0
CCOc1ccc(NC(=O)CN(C)C(=O)C2CC(=O)N(CCc3ccccc3)C2)cc1OCC (stereo not given)	25*	HuH7 TTR inh=-15;TTR up confirm=1
Clc1ccccc1Cn1ccc2ccc(-c3ccc4ccn(Cc5ccccc5Cl)c4c3)cc21	0
Cc1nn(C(C)C)c(C)c1CN1CCCC(C(=O)c2cccc(OC(C)C)c2)C1 (stereo not given)	3
Cc1ccccc1CN1CCCCC(NC(=O)Nc2ccccc2)C1=O (stereo not given)	5
OCC1CCCN(C(=S)NCCc2ccccc2)C1 (stereo not given)	2
SMILES	TTR transcr act	others
Cc1ccc2c(c1)nnn2C1CCN(C(=O)NCc2ccccc2)CC1	9.7*	HuH7 TTR inh=6;TTR up confirm=-1
COc1cc2ncnc(NCc3ccccc3)c2cc1OC	-3
N#Cc1ccc(-c2cccnc2)nc1SCC(N)=O	1
O=C(NCCc1ccccc1)OCc1cn(Cc2c(F)cccc2F)nn1	-1
COC(=O)[C@]12C[C@H](CC(=O)NCc3ccccc3)C(=O)N(Cc3cccc4ccccc34)C1=C[C@H](COCc1ccccc1)O[C@@H]2C	0
C[C@H](NC(=O)[C@H]1N2C(=O)c3ccccc3C2SC1(C)C)C(=O)N1CCC[C@H]1CO (stereo not given in full)	2
CCOC(=O)[C@H]1[C@H]2COc3ccc(Br)cc3[C@@H]2N2C(=O)c3cc(OC)c(OC)cc3NC(=O)[C@@]12C	-2
C[C@@H]1CCN(C2CC2)S(=O)(=O)c2c(cccc2N2CC[C@@H](N(C)C)C2)O1	2
O=C(Cc1csc(NC(=O)Nc2ccc(Cl)cc2)n1)NCc1cccnc1	3
COc1ccc(NC(=O)CNC(=O)Cc2ccccc2)cc1	-2
COc1ccc(NC(=S)N(Cc2cccc(Br)c2)CC2CCC(C(=O)O)CC2)cc1 (stereo not given)	43*	HuH7 TTR inh=-21;TTR up confirm=-1
Cc1noc(C)c1S(=O)(=O)N(C)C[C@@H]1OCc2cnnn2CCCC(=O)N([C@H](C)CO)C[C@@H]1C	-2
C/C(=N\NC(=O)c1c[nH]c2ccccc12)c1ccco1	2
C[C@H](NC(=O)[C@H]1N2C(=O)c3ccccc3C2SC1(C)C)C(=O)N1CCCCC1 (stereo not given in full)	5
Cc1ccc(C#N)c(SCc2cccc(Br)c2)n1	13*	HuH7 TTR inh=-11;TTR up confirm=8
CCCCNC(=O)C1(C)CCC(=O)N1CCOC (stereo not given)	13*	HuH7 TTR inh=-8;TTR up confirm=-1
O=S(=O)(Nc1ccc2c(c1)OCO2)c1ccccc1	0
COc1ccccc1CNC(=O)CN(C)CC(=O)Nc1ccccc1Br	4
COc1ccc(CC(=O)NNC(=O)CCc2ccccc2)cc1	0
CCOc1ccc(Oc2nc(NCC(C)C)nc(N(C)C)n2)nn1	-1
CCCCNCc1cc(OC)c(OCC(N)=O)cc1Br	1
CC1=C(C(=O)N(C(C)C)C(C)C)CC(CC(=O)NCCCCc2ccccc2)C(=O)N1Cc1ccc(C(C)(C)C)cc1 (stereo not given)	-2
CC(C)(c1ccccc1)c1ccc(OCCn2cnc3ccccc3c2=O)cc1	0
COc1cccc(CNC2CCC23CCC(C)CC3)c1 (stereo not given)	1
CCCc1nc2ccc(C)cn2c1Cc1ccccc1C(F)(F)F	0

Screens from PubChem.
